Most compounds without a hit are left out; they make up all but 15% or so of the library.
HCMV antiviral – inhibitors of human cytomegalovirus. HFF cells, HCMV-luciferase reporter, 72 h; stronger effect = lower value. activity change, negative = inhibition, % at 57.5 µM. 4.5% of 410,000 active. AID 1259415; in the data active means activity change below about -60%; inconclusive means no clear call, values can overlap the other calls; inactive means above about -39%; further: on the % scale 0 is the no-effect control and ±100 the full control effect
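HFF cells seeded 16 h at 37C, treated with compounds, infected with luciferase-reporter HCMV at MOI 1 PFU/cell; luciferase read at 72 h post infection, normalized to buffer-only and Salinomycin controls.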
Pf growth 48h – inhibits P. falciparum growth in the first generation, 48 h; P. falciparum luciferase growth in erythrocytes, 48 h; Potency, µM (highest dose often 28.7 µM), for inactives: top-dose activity change, negative = inhibition, usual class: inhibitors; 5.9% of 310,000 active; further: potency means the concentration at half of the fitted maximal effect; on the % scale 0 is the no-effect control and ±100 the full control effect
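Parasite viability was followed by luminescence of a genomically integrated firefly luciferase. Cultures held 0.1% parasitemia at 2% hematocrit (final), incubated under 5% CO2 at 37 C.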
Sm TGR inh – blocks Schistosoma mansoni thioredoxin glutathione reductase; Q962Y6; 3% of 360,000 active; purified TGR, DTNB reduction, TNB absorbance 405 nm; Potency, µM (titrated, usually from 114 µM), without a hit: at the highest dose activity change, negative = inhibition, most hits filed as inhibitors; further: potency means the concentration at half of the fitted maximal effect; on the % scale 0 is the no-effect control and ±100 the full control effect; nearly all actives have a fitted effect of over 60% in size
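Kinetic colorimetric format: TGR-catalysed, NADPH-driven DTNB reduction monitored via TNB absorbance. Enzyme dispensed at 20 nM; compound exposure 15 min at room temperature before reaction start.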
SARS PLP yeast – SARS-CoV PLP inhibition in yeast; 0.19% of 330,000 active; Potency, µM (highest dose often 32.9 µM), without a hit: at the top dose activity, positive = growth rescue, most hits filed as activators; S. cerevisiae expressing SARS-CoV PLpro, growth rescue; calls by dose curve; further: potency means the concentration at half of the fitted maximal effect; 0% is about no effect; nearly all actives have a fitted effect of over 55% in size
HCV inh – inhibitors of hepatitis C virus infection | Huh7.5.1 HCVcc-Cre infection, luciferase reporter, 44 h | Potency, µM (top dose mostly 41.8 µM), for inactives: at the highest dose activity change, negative = inhibition, hits mostly inhibitors | 3.4% of 340,000 active | AID 651820; further: potency means the concentration at half of the fitted maximal effect; on the % scale 0 is the no-effect control and ±100 the full control effect
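Antiviral activity was scored by luciferase reporter output from cells infected with HCVcc-Cre (~0.5 moi) in presence of compound, 44 h infection period, cells seeded 1,000/well 4 h prior.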
Pf growth 96h – P. falciparum growth inhibition at 96 hour, primary screen for plastid delayed-death inhibitors. P. falciparum luciferase reporter growth, 96 h. 6.9% of 320,000 active. Potency, µM (highest dose often 28.7 µM), for the others: top-dose activity change, negative = inhibition, actives largely listed as inhibitors; further: potency means the concentration at half of the fitted maximal effect; on the % scale 0 is the no-effect control and ±100 the full control effect
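P. falciparum expressing integrated firefly luciferase grown in erythrocytes (2% hematocrit, 0.05% parasitemia final) with compounds for 96 hours at 37 C, 5% CO2. Growth inhibition read as loss of luminescence after adding luciferase detection reagent.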
Starred values were filed as active, the others as inactive; ? = inconclusive; / = no result shown; + = active, no number; ! = not confirmed by another sample; [ ] = remark or other dose. Unless noted, the call rests on the fitted dose curve; in most records, active means well fitted curve in the direction sought with a large enough effect; inconclusive means small, poorly fitted or top-dose-only effect, or another doubt; inactive means no such curve, though single readings can be large; an effect the other way counts as inactive or inconclusive.

SMILES	HCMV antiviral	Pf growth 48h	Sm TGR inh	SARS PLP yeast	HCV inh	Pf growth 96h
CCOc1ccc(S(=O)(=O)NCCC(=O)NCC(c2ccc(OC)cc2)N2CCCCC2)cc1 (stereo unspecified)	2	?	-3%	4%	6%	?
N/C(=N\N=C\c1ccc(Br)o1)c1nonc1N	56	120%	40µM*	-2%	7%	105%
COc1ccccc1C(=O)Nc1c(C(=O)N2CCN(C)CC2)oc2ccccc12	-26	?	73%	-9%	-1%	-2%
O=C(COC(=O)C1CC2C=CC1C2)NCc1ccc(F)cc1 (stereo unspecified)	-5	20%	-11%	20%	11%	52%
O=C1CCC/C1=c1\s/c(=C\c2cccnc2)c(=O)n1-c1ccccc1	-79*	?	-18%	1%	-16%	?
Cc1cc2c(cc1S(=O)(=O)NCc1ccccc1)OCC(=O)N2	-87*!	22%	-14%	4%	1%	19%
Cc1ccc(OCCCCN2CCC(C)CC2)c(Br)c1	-67*	?	-19%	-11%	?	-9%
Cc1ccc(CNCC(O)c2ccccc2)s1 (stereo unspecified)	12	12µM*	0%	3%	22%	123%
COc1ccc(S(=O)(=O)n2nc(-n3c(C)ccc3C)c3c(F)cccc32)cc1OC	-32	5.9µM*	-4%	-2%	?	?
S=C(NC1CCCC1)N1CCN(c2cccc(Cl)c2)CC1	?	-4%	38%	-1%	13µM*	3%
Cc1cc(C(=O)OCC(=O)c2cccs2)ccc1[N+](=O)[O-]	0	34%	1%	-2%	-10%	5%
CCCCCCCC/C=C\CCCCCCCC(=O)NCc1ccc(O)c(OC)c1	/	?	/	/	/	17µM*
COc1ccc(C2N(C(=O)c3ccccc3)CCN2C(=O)c2ccc(C)cc2)cc1 (stereo unspecified)	-8	/	3%	-5%	25%	?
COc1cccc(Cl)c1NC(=O)N1CCN(c2ccnc3cc(Cl)ccc23)CC1	?	?	14%	-3%	?	?
CCOc1ccccc1NC(=O)COn1nnc2ccccc21	33	31%	-10%	-11%	13µM*	/
Cc1cc(C(=O)CCl)c(C)n1CCc1ccc(F)cc1	-83*	?	2.5µM*	22%	?	?
COc1ccc(CCN(C)Cc2ccc(C(=O)Nc3ccccc3)cc2)cc1OC	-73*	?	-24%	0%	10µM*	?
CCc1nn2c(-c3ccccc3OC)ccnc2c1-c1ccc(F)cc1	-36	/	2%	/	/	/
CC(C)(C)c1ccc(C(=O)N/N=C/c2cccc(Cl)c2)cc1	-38	/	-3%	-14%	7.1µM*	13µM*
COc1cc(/C=C(\C#N)c2nc3ccccc3[nH]2)cc(Cl)c1OCc1ccccc1Cl	-80*	/	3%	/	/	/
Cc1ccccc1CNC(=O)C(C)n1nc(C)n2c(cc3occc32)c1=O (stereo unspecified)	-9	/	1%	/	/	/
CCCCCNC(=O)C1C(=O)Nc2ccccc2C(=O)N1c1ccc(OC)cc1 (stereo unspecified)	1	/	/	/	/	/
NC(=O)CC1NC(=O)c2cc([N+](=O)[O-])cc(I)c2OCCC(C(N)=O)NC(=O)[C@@H]2CCCN2C1=O (stereo partly specified)	3	-3%	0%	6%	-3%	0%
CCOC(=O)C1C(=O)C=C(c2ccc(C)cc2)CC1c1ccc([N+](=O)[O-])cc1 (stereo unspecified)	-71*	?	8%	-27%	?	9.3µM*
Cc1csc(=O)n1CCC(=O)OCC(=O)c1ccc(Br)cc1	-20	12%	-30%	6%	36%	35%
SMILES	HCMV antiviral	Pf growth 48h	Sm TGR inh	SARS PLP yeast	HCV inh	Pf growth 96h
CC(=O)c1ccc(NC(=O)c2cc(C)nc3c2c(C)nn3-c2ccc(C)cc2)cc1	30	/	8%	/	/	/
Cc1ccc(NC(=O)Cn2c3ccc(F)cc3c3nc4n(c(=O)c32)CCS4)cc1F	-72*	139%	11%	0%	-28%	33%
Cc1ccc2nc(CSc3nnc(-c4ccco4)o3)cc(=O)n2c1	-21	-20%	0%	1%	17%	/
Cc1ccc(/C(N)=N/OC(=O)c2ccc3ccccc3c2)cc1	2	?	-1%	-14%	?	-20%
COc1ccc(CNC(=O)c2ccc3c(c2)N(Cc2ccc(C)cc2)CCS3)cc1	-9	/	-1%	/	/	/
COc1cc(CCC(=O)Nc2nccs2)cc(OC)c1OC	34	18%	-12%	1%	-3%	14%
CCOC(=O)c1cnc(-n2nc(C)cc2C)nc1Nc1ccc(OC)cc1	-32	4.1µM*	-4%	7%	11µM*	1.9µM*
O=C(N/N=C\c1c(O)ccc2ccccc12)c1ccc(S(=O)(=O)N2CCCCC2)cc1	-103*	1.5µM*	-1%	4µM*	5µM*	85%
CC1(C)Cc2nc3sc4c(SCC(=O)NCc5ccco5)ncnc4c3cc2CO1	9	74%	13µM*	1%	14µM*	/
O=C(NCCCN1CCCC1)c1ccc(CSCc2cccc(Cl)c2)o1	8	/	5%	5%	10µM*	?
COC(=O)/C=C/C(=O)N1CCN(c2ccccc2C)CC1	-15	-17%	-12%	-9%	-1%	7.4µM*
O=S(=O)(c1ccccc1)N1N=C(c2ccc(O)cc2)CC1c1ccco1 (stereo unspecified)	?	-19%	-4%	/	10µM*	?
Cc1ccc(N(Cc2ccccc2)C(=O)c2ccc(S(=O)(=O)N3CCOCC3)cc2)cc1	?	13µM*	-8%	2%	-7%	?
COc1ccccc1C/C(N)=N/OC(=O)c1ccco1	25	78%	29%	-1%	-25%	41%
O=C1C=C(Nc2cccnc2)c2ccccc2C1=O	23	/	/	/	13µM*	/
CCOc1ccc(N=C2NC(=O)CS2)cc1	17	-4%	6%	-6%	13%	4%
O=C(c1ccccc1F)N1CCN(S(=O)(=O)c2ccc(S(=O)(=O)N3CCCCCC3)cc2)CC1	-2	12µM*	-4%	-3%	4%	-4%
CCOc1ccc2nc(NC(=O)CSc3nc4ccccc4c(=O)n3Cc3ccco3)sc2c1	-11	?	-17%	2%	?	1.3µM*
c1cc2c(cc1C1CCCCC1)c1c3n2CCN=C3CCC1	-12	?	7.9µM*	-41%	?	?

Screening results as filed in PubChem.
